# Experimental data published in article PMC11062922 (Nature Chemical Biology, 2023).
# Like-named read-outs stand apart in the source and are kept apart here.
# How the values were obtained:
# [1] = system: ABL1; set-up: species or system human, MV4-11 + K-562 + COLO205 + SK-N-BE2 + OVCAR-8; conditions: read-out: apparent Kd, compound concentrations: 100 nM and 1000 nM (sheet 'Samples'), n = 1
# [2] = system: ABL2; set-up: species or system human, MV4-11 + K-562 + COLO205 + SK-N-BE2 + OVCAR-8; conditions: read-out: apparent Kd, compound concentrations: 100 nM and 1000 nM (sheet 'Samples'), n = 1
# [3] = system: BCR; set-up: species or system human, MV4-11 + K-562 + COLO205 + SK-N-BE2 + OVCAR-8; conditions: read-out: apparent Kd, compound concentrations: 100 nM and 1000 nM (sheet 'Samples'), n = 1
# [4] = system: FYN; set-up: species or system human, MV4-11 + K-562 + COLO205 + SK-N-BE2 + OVCAR-8; conditions: read-out: apparent Kd, compound concentrations: 100 nM and 1000 nM (sheet 'Samples'), n = 1
# [5] = system: GAK; set-up: species or system human, MV4-11 + K-562 + COLO205 + SK-N-BE2 + OVCAR-8; conditions: read-out: apparent Kd, compound concentrations: 100 nM and 1000 nM (sheet 'Samples'), n = 1
# [6] = system: HCK; set-up: species or system human, MV4-11 + K-562 + COLO205 + SK-N-BE2 + OVCAR-8; conditions: read-out: apparent Kd, compound concentrations: 100 nM and 1000 nM (sheet 'Samples'), n = 1
# [7] = system: LCK; set-up: species or system human, MV4-11 + K-562 + COLO205 + SK-N-BE2 + OVCAR-8; conditions: read-out: apparent Kd, compound concentrations: 100 nM and 1000 nM (sheet 'Samples'), n = 1
# [8] = system: PTK6; set-up: species or system human, MV4-11 + K-562 + COLO205 + SK-N-BE2 + OVCAR-8; conditions: read-out: apparent Kd, compound concentrations: 100 nM and 1000 nM (sheet 'Samples'), n = 1
# [9] = system: RET; set-up: species or system human, MV4-11 + K-562 + COLO205 + SK-N-BE2 + OVCAR-8; conditions: read-out: apparent Kd, n = 1
# [10] = system: RIPK2; set-up: species or system human, MV4-11 + K-562 + COLO205 + SK-N-BE2 + OVCAR-8; conditions: read-out: apparent Kd, compound concentrations: 100 nM and 1000 nM (sheet 'Samples'), n = 1
# [11] = system: RIPK3; set-up: species or system human, MV4-11 + K-562 + COLO205 + SK-N-BE2 + OVCAR-8; conditions: read-out: apparent Kd, n = 1
# [12] = system: YES1; set-up: species or system human, MV4-11 + K-562 + COLO205 + SK-N-BE2 + OVCAR-8; conditions: read-out: apparent Kd, n = 1
# [13] = system: AAK1; set-up: species or system human, MV4-11 + K-562 + COLO205 + SK-N-BE2 + OVCAR-8; conditions: read-out: apparent Kd, n = 1
# [14] = system: TNK1; set-up: species or system human, MV4-11 + K-562 + COLO205 + SK-N-BE2 + OVCAR-8; conditions: read-out: apparent Kd, n = 1
# [15] = system: CLK1; set-up: species or system human, MV4-11 + K-562 + COLO205 + SK-N-BE2 + OVCAR-8; conditions: read-out: apparent Kd, compound concentrations: 100 nM and 1000 nM (sheet 'Samples'), n = 1
# [16] = system: CLK4; set-up: species or system human, MV4-11 + K-562 + COLO205 + SK-N-BE2 + OVCAR-8; conditions: read-out: apparent Kd, compound concentrations: 100 nM and 1000 nM (sheet 'Samples'), n = 1
# [17] = system: CSNK2A1;CSNK2A3; set-up: species or system human, MV4-11 + K-562 + COLO205 + SK-N-BE2 + OVCAR-8; conditions: read-out: apparent Kd, compound concentrations: 100 nM and 1000 nM (sheet 'Samples'), n = 1
# [18] = system: CSNK2A2; set-up: species or system human, MV4-11 + K-562 + COLO205 + SK-N-BE2 + OVCAR-8; conditions: read-out: apparent Kd, compound concentrations: 100 nM and 1000 nM (sheet 'Samples'), n = 1
# [19] = target: Q6ZSR9 (human, UniProt Q6ZSR9); set-up: species or system MV4-11 + K-562 + COLO205 + SK-N-BE2 + OVCAR-8; conditions: read-out: apparent Kd, compound concentrations: 100 nM and 1000 nM (sheet 'Samples'), n = 1
# [20] = compound concentrations:100 nM and 1000 nM (sheet 'Samples')
# Sequence of Q6ZSR9 (Q6ZSR9 whole entry, looked up): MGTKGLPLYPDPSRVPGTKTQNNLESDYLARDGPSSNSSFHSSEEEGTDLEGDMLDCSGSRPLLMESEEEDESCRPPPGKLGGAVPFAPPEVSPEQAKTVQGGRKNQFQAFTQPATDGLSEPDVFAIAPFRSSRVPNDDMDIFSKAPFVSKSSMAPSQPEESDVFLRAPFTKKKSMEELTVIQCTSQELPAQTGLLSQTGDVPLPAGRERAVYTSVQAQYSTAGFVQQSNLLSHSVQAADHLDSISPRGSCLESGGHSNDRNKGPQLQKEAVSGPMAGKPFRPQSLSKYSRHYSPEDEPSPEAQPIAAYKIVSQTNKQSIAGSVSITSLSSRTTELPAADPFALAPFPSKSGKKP
structure (smiles),measurement,setting,value
Cc1ccc(O)cc1Nc1ccnc2cc(-c3ccc(CN4CCCCC4)o3)ccc12 [GW557777X],potency estimated from few doses,[1]; CATDS: 4.3692235612931E-2,8.34 nM
same,potency estimated from few doses,[2]; CATDS: 6.7746368355333403E-2,2.92 nM
same,potency estimated from few doses,[3]; CATDS: 0.10189444124387,1.17 nM
same,potency estimated from few doses,[4]; CATDS: 2.5035707525361502E-2,44.5 nM
same,potency estimated from few doses,[5]; CATDS: 5.9852273314458602E-2,3.88 nM
same,potency estimated from few doses,[6]; CATDS: 2.2990890088698399E-2,60.9 nM
same,potency estimated from few doses,[7]; CATDS: 1.5741185519971699E-2,353 nM
same,potency estimated from few doses,[8]; CATDS: 2.4564391165164502E-2,47.6 nM
same,potency estimated from few doses,"[9]; compound concentrations: 100 nM and 1000 nM (sheet 'Samples'), CATDS: 4.4477848245190701E-2",7.97 nM
same,potency estimated from few doses,[10]; CATDS: 5.5536056615070897E-2,4.62 nM
same,potency estimated from few doses,"[11]; compound concentrations: 100 nM and 1000 nM (sheet 'Samples'), CATDS: 1.48381507951055E-2",508 nM
same,potency estimated from few doses,"[12]; compound concentrations: 100 nM and 1000 nM (sheet 'Samples'), CATDS: 2.43288733372133E-2",49.3 nM
Nc1nc(-c2ccc3c(N)n[nH]c3c2)cc(N2CCCCC2)n1 [GSK2228768A],potency estimated from few doses,[13]; [20],749 nM
CS(=O)(=O)Cc1ccc(Nc2nccc(-c3c(-c4cccc(NC(=O)C5CCCCC5)c4)nn4ncccc34)n2)cc1 [GSK350559A],potency estimated from few doses,[9]; [20],1370 nM
same,potency estimated from few doses,[11]; [20],1130 nM
same,potency estimated from few doses,[14]; [20],261 nM
same,potency estimated from few doses,[12]; [20],461 nM
NC1=NC(=O)/C(=C/c2ccc3ncccc3c2)S1 [RO4569139-000],potency estimated from few doses,"[13]; compound concentrations: 100 nM and 1000 nM (sheet 'Samples'), CATDS: 6.8889261451454395E-2",1710 nM
same,potency estimated from few doses,[15]; CATDS: 0.136614362929,259 nM
same,potency estimated from few doses,[16]; CATDS: 7.4487877667225894E-2,1260 nM
same,potency estimated from few doses,[17]; CATDS: 0.13735026532766101,256 nM
same,potency estimated from few doses,[18]; CATDS: 0.14765038324125301,222 nM
same,potency estimated from few doses,[19]; CATDS: 7.6885749429296102E-2,1130 nM
Cl.Cl.Cl.c1ccc(Oc2ccc(Nc3ccnc4cc(-c5ccc(CN6CCNCC6)o5)ccc34)cc2)nc1.c1ccc(Oc2ccc(Nc3ccnc4cc(-c5ccc(CN6CCNCC6)o5)ccc34)cc2)nc1 [GW567142A],potency estimated from few doses,[1]; CATDS: 0.106160515103876,36.7 nM
same,potency estimated from few doses,[2]; CATDS: 3.7512936282147198E-2,226 nM
same,potency estimated from few doses,[3]; CATDS: 2.8038265853645699E-2,446 nM
same,potency estimated from few doses,[4]; CATDS: 5.8978422577379903E-2,93.1 nM
same,potency estimated from few doses,[6]; CATDS: 9.4879616105776998E-2,43.2 nM
same,potency estimated from few doses,[7]; CATDS: 2.9875488877577801E-2,381 nM
same,potency estimated from few doses,[8]; CATDS: 5.6771173878132498E-2,99.7 nM
same,potency estimated from few doses,[10]; CATDS: 5.5547059533083698E-2,104 nM
same,potency estimated from few doses,"[11]; compound concentrations: 100 nM and 1000 nM (sheet 'Samples'), CATDS: 2.6794845522232699E-2",500 nM
same,potency estimated from few doses,"[12]; compound concentrations: 100 nM and 1000 nM (sheet 'Samples'), CATDS: 0.102310323687496",38.7 nM
NC(=O)c1cccc(Nc2nccc(Nc3cccc4[nH]ncc34)n2)c1 [GW782612X],potency estimated from few doses,[1]; CATDS: 3.3551530123454902E-2,1900 nM
same,potency estimated from few doses,[2]; CATDS: 4.6849720703519497E-2,629 nM
same,potency estimated from few doses,[3]; CATDS: 5.7731069178064698E-2,381 nM
same,potency estimated from few doses,[15]; CATDS: 3.6631639688053302E-2,1340 nM
same,potency estimated from few doses,[16]; CATDS: 4.0513674478844103E-2,951 nM
same,potency estimated from few doses,[18]; CATDS: 3.4795292983427199E-2,1630 nM
same,potency estimated from few doses,[5]; CATDS: 4.0699733875589103E-2,937 nM
same,potency estimated from few doses,[10]; CATDS: 7.1079405795032996E-2,247 nM
CC(C)c1nc(-c2cccc(NS(=O)(=O)c3ccccc3)c2)c(-c2ccnc(Nc3ccc4c(c3)CN(C)CC4)n2)s1 [GSK1649598A],potency estimated from few doses,[1]; CATDS: 2.01463365951845E-2,368 nM
same,potency estimated from few doses,[2]; CATDS: 3.9720351054025098E-2,93.8 nM
same,potency estimated from few doses,[3]; CATDS: 1.4720639450574301E-2,924 nM
same,potency estimated from few doses,[4]; CATDS: 1.9244455455098501E-2,413 nM
same,potency estimated from few doses,[5]; CATDS: 0.115621915519597,19.8 nM
same,potency estimated from few doses,[6]; CATDS: 1.6425065187182699E-2,643 nM
same,potency estimated from few doses,[7]; CATDS: 3.58702015349356E-2,112 nM
same,potency estimated from few doses,[8]; CATDS: 1.42958167275793E-2,1030 nM
same,potency estimated from few doses,[10]; CATDS: 2.88864910940058E-2,167 nM
same,potency estimated from few doses,"[11]; compound concentrations: 100 nM and 1000 nM (sheet 'Samples'), CATDS: 1.96372512533491E-2",392 nM
same,potency estimated from few doses,"[14]; compound concentrations: 100 nM and 1000 nM (sheet 'Samples'), CATDS: 3.1602555545839801E-2",141 nM
same,potency estimated from few doses,"[12]; compound concentrations: 100 nM and 1000 nM (sheet 'Samples'), CATDS: 2.5454428176696801E-2",216 nM
O=C1N=C(NCCc2ccccc2F)S/C1=C\c1ccc2ncccc2c1 [RO4498483-000],potency estimated from few doses,"[13]; compound concentrations: 100 nM and 1000 nM (sheet 'Samples'), CATDS: 8.5407630700809506E-2",957 nM
same,potency estimated from few doses,[15]; CATDS: 0.138137656029612,347 nM
same,potency estimated from few doses,[16]; CATDS: 9.8466136533641502E-2,675 nM
same,potency estimated from few doses,[17]; CATDS: 0.15223513812582401,295 nM
same,potency estimated from few doses,[18]; CATDS: 0.14884656797599799,306 nM
same,potency estimated from few doses,[19]; CATDS: 8.1205084555915505E-2,1100 nM
Cc1nn(C)c2cc(N(C)c3ccnc(Nc4cccc(S(N)(=O)=O)c4)n3)ccc12.Cl [GW770220A],potency estimated from few doses,"[13]; compound concentrations: 100 nM and 1000 nM (sheet 'Samples'), CATDS: 0.34831040930344798",632 nM
same,potency estimated from few doses,[19]; CATDS: 0.39212964610314199,507 nM
